Test [1] is described as follows: qHTS assay to identify small molecule antagonists of the estrogen related receptor (ERR) signaling pathway from Tox21 library - cell viability counter screen (AID 1224834). Note: nearly all actives have a fitted effect of over 30% in size. In a few lines: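 Counter screen run in ERR cells (2,000 cells/well): cells pre-incubated 6 h, then treated with compounds for 17.5 h at 37 C. Fluorescence was read 30 min after CellTiter-Fluor addition.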

The target of test [2] is Luciferin 4-monooxygenase (Photinus pyralis) (UniProt P08659). The experiment in a line: qHTS assay to identify small molecule inhibitors of firefly luciferase (AID 1224835). Note: nearly all actives have a fitted effect of over 25% in size. In a few lines: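 Quantitative HTS format; KM concentrations of both substrates. Purified P. pyralis FLuc activity quantified from luminescence images.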
Test [3] is described as follows: qHTS assay to identify small molecule agonists of the constitutive androstane receptor (CAR) signaling pathway - cell viability counter screen (AID 1224836). Note: nearly all actives have a fitted effect of over 45% in size. The procedure, abridged: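 HepG2-CYP2B6-hCAR, 2500 cells/well, 4 h pre-incubation; cpd 15 conc + PK11195 0.75 uM final; 23 h, 37 C/5% CO2; CellTiter-Fluor, fluorescence.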
Test [4] in a line: qHTS assay to identify small molecule antagonists of the constitutive androstane receptor (CAR) signaling pathway - cell viability counter screen (AID 1224837). Note: nearly all actives have a fitted effect of over 45% in size. The procedure, abridged:
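CITCO at 50 nM final was added alongside compounds (15 concentrations) to double-stable hCAR/CYP2B6-2.2kb HepG2 cells. Following 23 hr at 37 C, cell viability was quantified by CellTiter-Fluor fluorescence intensity.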

The target of test [5] is Nuclear receptor subfamily 1 group I member 3 (Homo sapiens) (UniProt Q14994). The experiment in a line: qHTS assay to identify small molecule antagonists of the constitutive androstane receptor (CAR) signaling pathway (AID 1224838). Note: nearly all actives have a fitted effect of over 40% in size. In a few lines:
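Inhibition of CITCO-driven (50 nM final) CYP2B6 reporter expression is measured in HepG2 cells stably carrying hCAR. Fifteen compound concentrations are applied for 24 h at 37 C, followed by luciferase luminescence.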

The target is the same in test [6]. The experiment in a line: qHTS assay to identify small molecule agonists of the constitutive androstane receptor (CAR) signaling pathway (AID 1224839). Note: nearly all actives have a fitted effect of over 15% in size. The procedure, abridged:
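HepG2-CYP2B6-hCAR cells, 2500/well, 4 h pre-incubation; compounds 15 conc.; PK11195 0.75 uM final; 24 h, 37 C/5% CO2; ONE-Glo luciferase read.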

A short description of test [7]: qHTS assay to identify small molecule antagonists of the estrogen related receptor signaling pathway with the pleiotropic PPARgamma coactivator (PGC) from Tox21 10K library - cell viability counter screen (AID 1224840; active = well fitted cell-killing curve with a large enough effect in the repeat runs, not every such curve was filed as active; note: nearly all actives have a fitted effect of over 40% in size). The procedure, abridged:
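Readout: fluorescence intensity from CellTiter-Fluor after 30 min at 37 C/5% CO2. Preceded by 17.5 h treatment of PGC/ERR cells with DMSO-dissolved compounds, added 6 h post-seeding.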

The nature of test [8]: qHTS assay to identify small molecule antagonists of the estrogen related receptor signaling pathway with the pleiotropic PPARgamma coactivator (PGC) from Tox21 10K library (AID 1224841; call rule not given here; note: actives are mostly falling curves and most rising ones were filed inactive; nearly all actives have a fitted effect of over 50% in size). The procedure, abridged: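 One-Glo luminescence, measured after half an hour at room temperature, quantified reporter output of PGC/ERR cells. These had been plated at 2,000 per well, incubated 6 h, dosed with compounds in DMSO, then kept 18 h at 37 C.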

Test [9] in a line: qHTS assay to identify small molecule agonists of the estrogen related receptor signaling pathway with the pleiotropic PPARgamma coactivator (PGC) from Tox21 10K library (AID 1224842). Note: nearly all actives have a fitted effect of over 15% in size. In a few lines: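 PGC/ERR reporter cells (NTP line) were seeded 2,000 per well, rested 6 h at 37 C/5% CO2, then pin-dosed with compounds in DMSO for 18 h at 37 C; luciferase read by One-Glo luminescence after 30 min at room temperature.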

In test [10] the target is Thyrotropin receptor (Homo sapiens) (UniProt P16473). The test can be described thus: qHTS assay to identify small molecule agonists of the thyroid stimulating hormone receptor (TSHR) signaling pathway (AID 1224843; calls by dose curve; note: nearly all actives have a fitted effect of over 45% in size). In a few lines: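 Compounds are titrated over 15 concentrations, in triplicate, onto TSHR-HEK293 cells seeded at 800/well. Plates sit 30 min at room temperature before cAMP-d2 and anti-cAMP cryptate are added; signal is read after a further hour.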

The nature of test [11]: qHTS assay to identify small molecule agonists of the hypoxia (HIF-1) signaling pathway - cell viability counter screen (AID 1224844; calls by dose curve; note: nearly all actives have a fitted effect of over 50% in size). The procedure, abridged: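 In this counter screen, HRE-bla ME-180 cell viability after 17 hrs of compound exposure at 37C was read by CellTiter-Glo luminescence, multiplexed with the beta-lactamase reporter measurement.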
Test [12] is described as follows: qHTS assay to identify small molecule agonists of H2AX (AID 1224845; active = well fitted activation curve with a large enough effect in the signal ratio in the repeat runs, not every such curve was filed as active; the % refers to the signal ratio). In a few lines:
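Wild-type CHO-K1 cells plated overnight, then exposed 3 hr at 37C to compounds at 15 concentrations (0.76% DMSO). Lysed, then HTRF anti-pH2AX(S139)-cryptate/anti-H2AX-d2 detection after 24 hr at room temperature; emissions 665 and 620 nm.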

Test [13] can be described thus: qHTS assay to identify small molecule agonists of the hypoxia (HIF-1) signaling pathway (AID 1224846; active = well fitted activation curve with a large enough effect in the signal ratio in the repeat runs, not every such curve was filed as active; the % refers to the signal ratio). In a few lines:
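ME-180 HRE-bla reporter cells; compounds in DMSO, 17 h at 37C; read-out beta-lactamase via CCF4-AM FRET.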

Test [14] can be described thus: qHTS assay to identify small molecule agonists of H2AX - cell viability counter screen (AID 1224847; calls by dose curve; note: top concentration of the series differs between compounds; nearly all actives have a fitted effect of over 30% in size). The procedure, abridged:
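Cells plated first: CHO-K1, 1000 per well in 10% FBS medium, incubated overnight at 37C. Then 15-point compound titration added (final DMSO 0.76%) for 3 hr. Finally CellTiter-Glo added and luminescence read.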

A short description of test [15]: qHTS assay to identify small molecule antagonists of the estrogen related receptor (ERR) signaling pathway from Tox21 library (AID 1224848). Note: nearly all actives have a fitted effect of over 50% in size. In a few lines: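 First, 2,000 ERR cells per well were plated and held 6 h at 37 C/5% CO2. Next, compounds in DMSO were pinned in and left 18 h at 37 C. Finally, ONE-Glo was added and luminescence read after 30 min at room temperature.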

Test [16] is described as follows: qHTS RealTime-Glo MT Cell Viability Assay in HepG2 cells - 24 hour (AID 1224867). Note: nearly all actives have a fitted effect of over 50% in size. In a few lines:
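HepG2 suspension premixed with RealTime-Glo reagents is plated at 600 cells per well and left 5 h at 37 C/5% CO2. Compounds in DMSO then go in, and bioluminescence reflecting viable cell number is recorded over 40 h.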

The nature of test [17]: qHTS RealTime-Glo MT Cell Viability Assay in HEK293 cells - 32 hour (AID 1224868). The procedure, abridged:
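Reads taken at 0, 8, 16, 24, 32 and 40 h from the same wells. HEK293 cells (600/well) carried RealTime-Glo reagents from seeding, with compound added after a 5 h settle at 37 C.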

Test [18] is described as follows: qHTS RealTime-Glo MT Cell Viability Assay in HepG2 cells - 40 hour (AID 1224870). Note: nearly all actives have a fitted effect of over 50% in size. The procedure, abridged: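 HepG2 cells mixed with RealTime-Glo MT reagents (NanoLuc plus cell-permeant prosubstrate) were seeded at 600 cells/well, incubated 5 h at 37 C/5% CO2, then pinned with compounds in DMSO; nonlytic luminescence tracked viability during 40 h treatment.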
Test [19] in a line: A CellTox Green Cytotoxicity Assay to monitor cytotoxicity in HEK293 cells - 0 hour (AID 1224869). Note: nearly all actives have a fitted effect of over 50% in size. Note: potency is the fitted concentration of half-maximal effect. The procedure, abridged: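 Real-time, in one plate: 600 HEK293 cells/well with dead-cell DNA dye, pinned compound after 5 h, 37 C incubation over 40 h; viable cells give no appreciable fluorescence.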
Test [20] can be described thus: qHTS assay to identify small molecule agonists of the estrogen related receptor (ERR) signaling pathway from Tox21 library (AID 1224849; calls by dose curve; note: nearly all actives have a fitted effect of over 15% in size). The settings on record: ERR reporter cell line, ONE-Glo luciferase, 18 h; at 92.4 µM (top of the series) unless noted. The procedure, abridged:
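Luciferase activity in ERR pathway reporter cells served as the agonist readout; exposure lasted 18 h at 37 C, with ONE-Glo detection after 30 min at room temperature.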

Molecules are shown by their SMILES. A number with no mark means an inactive call. Results filed as inconclusive are left out. Calls of active or inactive are those of the source. Unless noted, calls come from the whole dose curve; as a rule, active = well fitted curve in the direction sought with a large enough effect in the repeat runs; inconclusive = weak or mixed curves; inactive = no such curve, though single readings can be large; an effect the other way counts as inactive or inconclusive.
% is set by controls: 0 for no effect and ±100 for the full control effect.

Chain of Luciferin 4-monooxygenase (Photinus pyralis) (P08659 whole entry, looked up): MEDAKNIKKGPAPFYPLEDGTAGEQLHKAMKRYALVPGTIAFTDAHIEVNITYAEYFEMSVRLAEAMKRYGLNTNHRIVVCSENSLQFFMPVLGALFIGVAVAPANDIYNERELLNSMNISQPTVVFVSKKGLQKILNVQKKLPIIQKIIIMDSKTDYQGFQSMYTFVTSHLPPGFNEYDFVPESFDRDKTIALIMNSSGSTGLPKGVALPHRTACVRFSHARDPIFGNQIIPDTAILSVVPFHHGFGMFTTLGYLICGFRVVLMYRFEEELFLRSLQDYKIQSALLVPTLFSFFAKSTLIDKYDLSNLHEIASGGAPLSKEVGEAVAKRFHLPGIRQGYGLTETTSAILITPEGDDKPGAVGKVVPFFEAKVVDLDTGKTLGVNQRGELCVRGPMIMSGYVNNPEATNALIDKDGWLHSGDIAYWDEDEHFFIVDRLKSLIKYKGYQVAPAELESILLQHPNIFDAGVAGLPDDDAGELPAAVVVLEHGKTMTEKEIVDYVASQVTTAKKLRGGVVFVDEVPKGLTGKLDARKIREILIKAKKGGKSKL
Chain of Thyrotropin receptor (Homo sapiens) (P16473 whole entry, looked up): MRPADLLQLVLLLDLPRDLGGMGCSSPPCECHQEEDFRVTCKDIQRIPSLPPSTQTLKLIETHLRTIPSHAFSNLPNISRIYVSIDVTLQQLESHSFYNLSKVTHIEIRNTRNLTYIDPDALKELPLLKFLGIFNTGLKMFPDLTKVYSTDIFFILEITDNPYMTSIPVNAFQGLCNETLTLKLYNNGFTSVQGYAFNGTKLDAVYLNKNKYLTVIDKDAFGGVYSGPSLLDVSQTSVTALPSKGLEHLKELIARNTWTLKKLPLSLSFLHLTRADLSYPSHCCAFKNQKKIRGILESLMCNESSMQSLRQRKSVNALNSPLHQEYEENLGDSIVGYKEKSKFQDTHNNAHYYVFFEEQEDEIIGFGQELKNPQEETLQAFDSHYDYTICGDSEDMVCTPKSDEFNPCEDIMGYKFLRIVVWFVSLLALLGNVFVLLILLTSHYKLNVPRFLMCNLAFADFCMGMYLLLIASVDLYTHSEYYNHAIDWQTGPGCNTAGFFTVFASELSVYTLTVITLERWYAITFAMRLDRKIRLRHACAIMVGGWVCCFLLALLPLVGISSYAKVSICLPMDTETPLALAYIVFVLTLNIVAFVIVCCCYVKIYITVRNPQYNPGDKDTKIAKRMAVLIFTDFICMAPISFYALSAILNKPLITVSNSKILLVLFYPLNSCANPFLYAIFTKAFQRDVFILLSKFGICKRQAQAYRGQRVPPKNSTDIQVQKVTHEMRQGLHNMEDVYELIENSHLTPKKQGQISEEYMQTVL
Chain of Nuclear receptor subfamily 1 group I member 3 (Homo sapiens) (Q14994 whole entry, looked up): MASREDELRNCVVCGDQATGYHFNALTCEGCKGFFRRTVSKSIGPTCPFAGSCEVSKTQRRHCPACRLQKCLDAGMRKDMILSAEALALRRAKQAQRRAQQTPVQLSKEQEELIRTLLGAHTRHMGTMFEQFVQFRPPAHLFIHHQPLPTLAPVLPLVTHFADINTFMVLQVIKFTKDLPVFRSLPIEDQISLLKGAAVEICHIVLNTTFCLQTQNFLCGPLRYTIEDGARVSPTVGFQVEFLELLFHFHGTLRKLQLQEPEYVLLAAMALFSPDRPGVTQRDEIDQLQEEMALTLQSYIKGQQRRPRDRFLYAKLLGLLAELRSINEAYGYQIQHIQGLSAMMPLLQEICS

On to `CCCCC(CC)COC(=O)c1ccccc1O` (stereo not drawn), for which the Potency result in test [1], in test [2], in [3], in test [4], in test [5] and in test [6] was “inactive” in each case. Further, the Potency entry in test [7], in test [8], in test [10], in test [11], in test [14] and in [15] was “inactive” each time. Also, the Potency result in test [16], in [17] and in [18] was “inactive” throughout. For the same compound, the result in test [9], in [12] and in test [13] was inactive.

`CCCN1CCCC[C@H]1C(=O)Nc1c(C)cccc1C`: the Potency result in test [1], in [2], in test [3], in test [4], in [5] and in [6] was “inactive” each time. The Potency entry in test [7], in [8], in test [10], in test [11], in test [14] and in test [15] was “inactive” each time. Besides, the Potency result in test [16], in test [17], in test [19] and in [18] was “inactive” each time. Further, the call in [9], in [12] and in test [13] was inactive.

Turning to `CN(C)CCCSc1ccccc1NC(=O)/C=C/c1ccccc1`, the Potency result in test [1], in test [2], in test [3], in [4], in test [5] and in [6] was “inactive” in each case. Besides, the Potency entry in test [7], in test [8], in [10], in test [11], in [14] and in test [15] was “inactive” throughout. The Potency entry in test [16] and in test [17] was “inactive” each time. Besides, the compound was classed as inactive in test [9], in [12] and in test [13]. In [19], the Potency was 16.9 µM (active).

As for `FC1(F)C(F)(F)C(F)(F)C2(F)C(F)(F)C(F)(F)C(F)(F)C(F)(F)C2(F)C1(F)F` (stereo not drawn), the Potency result in test [1], in [2], in test [3], in test [4], in test [5] and in test [6] was “inactive” in each case. In addition, the Potency entry in [7], in [8], in [10], in test [11], in test [14] and in test [15] was “inactive” each time. The Potency result in test [16], in test [17], in [19] and in test [18] was “inactive” in each case. The compound was classed as inactive in [9], in test [12] and in test [13]. In [20], the activity change, positive = activation was 2.28% [at 42.5 µM].

As to `CCC=O`, the Potency result in test [1], in test [2], in test [3], in [4], in [5] and in [6] was “inactive” each time. The Potency result in test [7], in [8], in test [10], in test [11], in test [14] and in [15] was “inactive” in each case. The Potency entry in [16], in [17], in test [19] and in test [18] was “inactive” each time. Besides, the compound was classed as inactive in [9], in test [12] and in test [13].

Regarding `C=CCCCCCCCCC=O`, the Potency result in [1], in [2], in test [3], in test [4], in test [5] and in [6] was “inactive” each time. Further, the Potency entry in test [7], in test [8], in test [10], in test [11], in test [14] and in [15] was “inactive” in each case. The Potency result in test [16], in [17] and in test [18] was “inactive” throughout. Also, the compound was called inactive in test [9], in test [12] and in test [13]. Further, in test [20], the activity change, positive = activation is -2.86%.

Values taken from PubChem BioAssay (Tox21).
